PPARg SRC-1 ag – PPARgamma-driven SRC-1 recruitment agonism | PPARgamma-SRC-1 coactivator recruitment biochemical assay | 0.41% of 200,000 active | activation, % at 8 µM | P37231; in the data active means activation above about 19%
PPARg SRC2 recr – promotes SRC-2 coactivator recruitment by human PPARgamma; activation, % at 8 µM; AID 1032; PPARgamma LBD-SRC-2 recruitment, biochemical; P37231; 0.34% of 200,000 active; in the data active means activation above about 22%
SRC1 TRFRET art – counter-screen for PPARgamma SRC-1 recruitment agonists: TR-FRET artefact | TR-FRET detection artefact counter-screen, emission ratio; active compounds read high | TR-FRET ratio at 8 µM | 0.34% of 99,000 active | AID 1051; in the data active means TR-FRET ratio above about 2300
SRC3 TRFRET art – flags TR-FRET format artefacts in PPARgamma SRC-3 recruitment agonist screen; TR-FRET artefact counter-screen, PPARgamma/SRC-3 format; active compounds read high; TR-FRET ratio at 8 µM; 0.39% of 99,000 active
SRC2 TRFRET art – TR-FRET artefact, counter-screen to PPARgamma/SRC-2 agonist assay; active compounds read high; AID 1049; 0.4% of 200,000 active; TR-FRET ratio at 8 µM
PPARg SRC3 recr – PPARgamma-driven SRC-3 recruitment agonism; activation, % at 8 µM; biochemical PPARgamma/SRC-3 coactivator recruitment assay; 0.26% of 200,000 active; in the data active means activation above about 23%
PPARg SRC2 ag – human PPARgamma SRC-2 recruitment agonism, confirmation | shares compounds with PPARg SRC3 recr | biochemical SRC-2 recruitment by PPARgamma | activation, % at 8 µM | 52% of 790 active; in the data active means activation above about 22%
PPARg SRC1 conf – human PPARgamma SRC-1 recruitment agonism, confirmation; activation, % at 8 µM; 43% of 790 active; PPARgamma–SRC-1 coactivator recruitment biochemical assay; shares compounds with PPARg SRC3 recr; AID 1300; in the data active means activation above about 20%
PPARg SRC3 conf – confirmation of agonists of SRC-3 recruitment by human PPARgamma; 29% of 790 active; AID 1301; biochemical PPARgamma-SRC-3 coactivator recruitment, agonist mode; shares compounds with PPARg SRC3 recr; activation, % at 8 µM; in the data active means activation above about 24%
A number is an active result; 0 = inactive; - = no result given. Most compounds without a hit are left out; they make up all but 0.84% or so of the library. Unless noted, no stated cut-off is given here; in the data, active means TR-FRET ratio above about 2000; inactive means the rest.

SMILES | PPARg SRC-1 ag | PPARg SRC2 recr | SRC1 TRFRET art | SRC3 TRFRET art | SRC2 TRFRET art | PPARg SRC3 recr | PPARg SRC2 ag | PPARg SRC1 conf | PPARg SRC3 conf
CCN(C(=O)c1ccco1)c1nc(CC(=O)Nc2ccc(Cl)cc2)cs1 | 0 | 0 | - | - | 0 | 0 | - | - | -
Cc1cccc[n+]1C1C(c2ccccc2)C(C#N)=C(C(=C=[N-])C#N)NC1(O)C1CC1 (stereo unspecified) | 0 | 26 | - | - | 2096 | 29 | 30 | 20 | 0
CCc1ccc(NC(=S)NC(=O)CC(C)C)cc1 | 0 | 0 | 0 | 0 | 0 | 0 | - | - | -
Cn1c(O)c(C(C#N)=C2N=c3ccccc3=N2)c2ccccc21 | 22 | 0 | - | - | 0 | 0 | 0 | 0 | 0
CCCC1O[C@@H]2CC3C4CCC5=CC(=O)C=C[C@]5(C)C4C(OC(C)=O)C[C@]3(C)[C@]2(C(=O)COC(C)=O)O1 (stereo partly specified) | 60.4 | 38.2 | - | - | 0 | 47.1 | 41.9 | 49.0 | 48.1
Cc1ccc(N(CC(=O)N/N=C/c2cccc(Br)c2)S(C)(=O)=O)cc1 | 0 | 0 | 0 | 0 | 0 | 0 | - | - | -
CCCCC(CC)Cn1c2nc3ccccc3nc2c2c(=N)oc(C)nc21 (stereo unspecified) | 0 | 48 | - | - | 2312 | 0 | - | - | -
COC(=O)c1ccc(NC(=O)CSc2ccccc2)cc1 | 0 | 0 | 0 | 0 | 0 | 0 | - | - | -
Cn1c(=O)cc(SCC(=O)Nc2cccnc2)c2ccccc21 | 66 | 62 | - | - | 3288 | 93 | 28 | 0 | 0
CC(C)N=C(NS(=O)(=O)c1ccccc1)C(Cl)(Cl)Cl | 0 | 0 | 0 | 0 | 0 | 0 | - | - | -
COC(=O)c1sccc1-c1ccc(/C=N/OC(=O)c2ccccc2)o1 | 31 | 56 | - | - | 2291 | 47 | 56 | 49 | 40
COc1cc(/C(C)=N/NC(=O)C(O)(c2ccccc2)c2ccccc2)ccc1O | 0 | 0 | 0 | 0 | 0 | 0 | - | - | -
O=C(O)c1cn(-c2ccc(N3CCCC3)c(F)c2)c2c(F)c(F)c(F)cc2c1=O | 67 | 68 | 4223 | 3524 | 3278 | 38 | 0 | 0 | 0
Brc1cc(Br)c2nc(-c3ccc(N4CCOCC4)cc3)ccc2c1 | 25 | 22 | - | - | 2276 | 35 | 24 | 0 | 0
CCN(CC)c1ccc(NC(=O)c2ccccc2Br)cc1S(=O)(=O)Nc1ccccc1OC | 0 | 0 | 0 | 0 | 0 | 0 | - | - | -
c1ccc(-c2nc(-c3cccs3)[nH]c2-c2ccccc2)cc1 | 25 | 0 | - | - | 0 | 0 | 23 | 0 | 0
COc1cc(/C=C/C(=O)OCC(=O)Nc2ccc(C)cc2[N+](=O)[O-])ccc1O | 0 | 25 | 0 | 0 | 0 | 0 | 0 | 0 | 0
O=C(Nc1ccc(O)cc1C(=O)O)c1cccs1 | 0 | 0 | 0 | 0 | 0 | 0 | - | - | -
COc1ccc(S(=O)(=O)N2CCC(O)(c3cccnc3)CC2)cc1OC | 0 | 0 | 0 | 0 | 0 | 0 | - | - | -
CCCS(=O)(=O)N1CCCC(C(=O)NCC(OC)OC)C1 (stereo unspecified) | 0 | 0 | 0 | 0 | 0 | 0 | - | - | -
COc1ccc(C2CC(c3cccs3)=NN2C(=O)COC(=O)C2CCCCC2)cc1OC (stereo unspecified) | 0 | 0 | 0 | 0 | 0 | 0 | - | - | -
Oc1ccc(N2CCN(c3nnnn3-c3ccccc3)CC2)cc1 | 0 | 0 | 0 | 0 | 0 | 0 | - | - | -
Cc1onc(-c2c(F)cccc2Cl)c1C(=O)Nc1nnc(-c2ccccc2)s1 | 0 | 0 | - | - | 0 | 26 | 26 | 25 | 0
Cn1c(=O)cc(SCC(=O)NCCCN2CCOCC2)c2ccc(Cl)cc21 | 60 | 65 | - | - | 2615 | 83 | 47 | 31 | 32
CCCCCn1c(CN2CCN(C(=O)OCC)CC2)nc2c1c(=O)n(C)c(=O)n2C | 0 | 0 | - | - | 0 | 0 | - | - | -
CSc1cnn(Cc2ccccc2)c(=O)c1SCc1ccccc1 | 0 | 29.7 | 2367 | 0 | 0 | 24.4 | 84.6 | 61.4 | 56.9
O=C(c1ccco1)N1N=C(c2ccc(Br)cc2)CC1(O)C(F)(F)F (stereo unspecified) | 23 | 0 | 0 | 0 | 2022 | 0 | 0 | 0 | 0
NNc1nc2cccnc2n(CCNc2ncc(C(F)(F)F)cc2Cl)c1=O | 0 | 0 | 0 | 0 | 0 | 0 | - | - | -
Cn1c(C(=O)NCCCN2CCN(c3ccccc3F)CC2)cc2c(=O)n(C)c3ccccc3c21 | 0 | 0 | - | - | 0 | 0 | - | - | -

Screening results deposited in PubChem by The Scripps Research Institute Molecular Screening Center.
